Compound activity as filed in PubChem.
Most compounds without a hit are left out; they make up all but 7.3% or so of the library.
FLuc inh-1: blocks purified firefly luciferase enzyme activity. P08659. purified P. pyralis luciferase, luminescence, biochemical. Potency, µM (doses to about 115 µM), most hits filed as inhibitors. actives 2.5% (n = 76,000); note: nearly all actives have a fitted effect of over 65% in size
Target sequence (P08659 whole entry, looked up): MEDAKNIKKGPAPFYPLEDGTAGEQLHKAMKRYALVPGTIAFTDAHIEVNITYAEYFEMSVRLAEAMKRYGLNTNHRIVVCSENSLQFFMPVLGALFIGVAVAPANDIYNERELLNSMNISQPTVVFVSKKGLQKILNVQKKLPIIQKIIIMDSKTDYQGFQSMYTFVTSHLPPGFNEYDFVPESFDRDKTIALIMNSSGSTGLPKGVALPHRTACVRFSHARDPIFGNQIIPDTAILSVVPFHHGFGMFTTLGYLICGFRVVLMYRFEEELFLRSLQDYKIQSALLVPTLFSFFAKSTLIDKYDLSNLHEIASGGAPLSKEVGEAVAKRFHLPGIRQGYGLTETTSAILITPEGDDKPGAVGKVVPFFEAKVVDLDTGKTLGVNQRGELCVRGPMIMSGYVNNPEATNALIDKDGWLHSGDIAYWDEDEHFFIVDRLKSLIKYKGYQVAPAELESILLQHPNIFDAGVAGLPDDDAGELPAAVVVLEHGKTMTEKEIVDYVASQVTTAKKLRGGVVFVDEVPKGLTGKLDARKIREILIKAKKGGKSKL
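Luminescence read by CCD imager after adding enzyme (10nM final) to wells holding compound, titrated in qHTS. Substrates 10uM each D-luciferin and ATP; buffer 50mM Tris acetate pH 7.5, 10mM Mg acetate, Tween-20, BSA.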
3T3 cytotox: NIH 3T3 cell cytotoxicity; NIH 3T3 viability, CellTiter-Glo ATP luminescence, 48-72 h; Potency, µM (doses to about 96.7 µM), usual class: inhibitors; actives 4.3% (n = 94,000); note: nearly all actives have a fitted effect of over 55% in size
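Cytotoxicity was measured by CellTiter-Glo ATP luminescence after 48 or 72 h compound exposure at 37 °C. Mouse NIH 3T3 fibroblasts were seeded at 400 cells/well and dosed by 23 nL pin transfer.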
SNCA expr inh: SNCA gene expression inhibition; HEK-293 SNCA-luciferase knock-in, luminescence, 24 h; Potency, µM (highest dose often 57.2 µM), hits mostly inhibitors; actives 0.17% (n = 140,000); AID 1671194; note: nearly all actives have a fitted effect of over 45% in size
SNCA viab count: cell viability loss counter-screen; HEK-293-SNCA-luc viability, GF-AFC fluorescence, 24 h; Potency, µM (doses to about 57.1 µM), usual class: cytotoxic; actives 0.12% (n = 150,000); AID 1671193; note: nearly all actives have a fitted effect of over 30% in size
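Cytotoxicity counterscreen: after 24 h compound treatment of genome-edited SNCA-luciferase HEK-293 cells, live-cell protease substrate GF-AFC read by fluorescence after 30 min; activity scaled between DMSO (0%) and medium-only (-100%), curves Hill-fitted.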
IP6K1 inh: inhibitors of human IP6K1 | Q92551 | IP6K1 kinase, ADP-Glo luminescence, 2 h; hits give low values | activity change, % (series mostly up to about 58 µM) | actives 0.81% (n = 140,000); in the data active = activity change below about -25%
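ADP-Glo luminescence measures ADP made by human IP6K1 during a 2 h RT reaction with ATP/IP6 (mix at 1.3 mM/130 uM); top library doses 57.5 and 19.1 uM final.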
HEK293 tox: cytotoxic compounds in HEK 293 cells. HEK 293 viability, ATP luminescence (CellTiter-Glo), 48-72 h. Potency, µM (series often up to 115 µM), actives largely listed as inhibitors. actives 6.6% (n = 94,000); note: nearly all actives have a fitted effect of over 60% in size
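Cells seeded first (HEK 293, 250 cells/well), then compound added by pintool. Incubation ran 48 or 72 hr at 37 degree Celsius. CellTiter-Glo was added and luminescence imaged after 10 min at room temperature.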
FLuc SDR no ATP: stabilizes firefly luciferase without ATP; shares compounds with FLuc inh-1; Purified FLuc-C-HiBiT, Nano-Glo HiBiT luminescence, no ATP; Potency, µM (highest dose often 32.7 µM), usual class: activators; actives 7.8% (n = 1,300); AID 1963318; note: nearly all actives have a fitted effect of over 55% in size
FLuc SDR ATP: binders stabilizing firefly luciferase, plus ATP. Potency, µM (series often up to 32.7 µM), hits mostly activators. purified FLuc-C-HiBiT + ATP, HiBiT complementation luminescence. actives 8.7% (n = 1,300). shares compounds with FLuc inh-1;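 note: signal reports ligand binding via conformational change of the enzyme rather than luciferase catalysis; nearly all actives have a fitted effect of over 55% in size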
FLuc inh-2: firefly luciferase enzyme inhibition. Potency, µM (series often up to 32.7 µM), hits mostly inhibitors. actives 42% (n = 1,300). purified FLuc-C-HiBiT enzyme, luciferin luminescence. shares compounds with FLuc inh-1; note: nearly all actives have a fitted effect of over 70% in size
Hits are given with their value; n = inactive; u = inconclusive; x = not tested or not shown. Unless noted, calls come from the whole dose curve; as a rule, active = well fitted curve in the direction sought with a large enough effect; inconclusive = small, poorly fitted or top-dose-only effect, or another doubt; inactive = no such curve, though single readings can be large; an effect the other way counts as inactive or inconclusive.

SMILES	FLuc inh-1	3T3 cytotox	SNCA expr inh	SNCA viab count	IP6K1 inh	HEK293 tox	FLuc SDR no ATP	FLuc SDR ATP	FLuc inh-2
COc1ccccc1NC(=O)Cn1c(-c2ccccc2)nc(C)c(CCO)c1=O	n	u	n	n	n	35µM	x	x	x
COc1ccc(C(=O)N2CCC(=O)N(CCC#N)C[C@H]3COc4ccccc4[C@H]32)cc1	x	u	x	x	n	n	x	x	x
O=C(NCc1ccco1)Nc1cccc(-c2ccc(N3CCCC3)nn2)c1	7.1µM	u	n	n	n	u	u	u	u
Cc1cc(C(=O)N(Cc2ccncc2)Cc2cccc(OCCc3ccc(F)cc3)c2)n(C)n1	n	u	n	n	n	u	x	x	x
O=C1Nc2ccccc2CC12CCN2Cc1ccccc1C(F)(F)F (centres undefined)	n	u	n	n	n	79.4µM	x	x	x
CC(C)n1cnnc1CC1CCN(C(=O)Nc2ccc3c(c2)OCCO3)CC1	7.9µM	n	n	n	n	n	n	u	9.9µM
Cc1cc(C)cc(C(=O)NCc2nnc3c(-c4nc(C(C)C)no4)cccn23)c1	n	n	n	n	n	u	x	x	x
COc1ccc2cc(C3CN(C(=O)c4cccc(CO)n4)CCO3)ccc2c1 (centres undefined)	3.5µM	n	n	n	n	u	n	u	u
C[C@H](C(=O)N1CCCC1)C1CC[C@@]2(C)Cc3sc(-c4ccccc4)nc3[C@@H](C)[C@@H]2[C@H]1O (some centres undefined)	8.91µM	u	4.47µM	n	n	44.7µM	3.13µM	2.21µM	1.97µM
c1coc(-c2nc3nccc(-c4ccc5c(c4)OCCCO5)n3n2)c1	1.3µM	u	u	n	n	u	u	u	1.8µM
CC1(COc2ccccc2)COc2ccc(C(=O)NCCOc3ccccc3)cc2N1 (centres undefined)	n	u	u	n	n	79.4µM	x	x	x
COc1ccc(C(=O)Nc2cc(C(C)C)c(O)c(S(=O)(=O)c3ccc(Cl)cc3)c2C)cc1	x	x	n	n	n	x	n	n	u
Cc1noc(-c2cccs2)c1C(=O)NCCC(c1ccccc1)c1ccccc1	n	n	n	n	n	u	x	x	x
Cc1nsc(NC(=O)N2CCCN(c3ccccc3)CC2)n1	n	u	n	n	n	u	x	x	x
CCc1nc2c(c(-c3ccc(Cl)cc3)n1)CCN(C(=O)c1ccc(C(F)(F)F)cc1)CC2	n	u	n	n	n	u	x	x	x
COc1ccccc1Nc1ccnc(N2CCC(NC(=O)c3ccccc3)CC2)n1	x	n	n	n	n	u	x	x	x
COc1ccc(NC(=O)Cn2c(N3CCc4ccccc4C3)nc(C)cc2=O)cc1OC	n	u	n	n	n	u	x	x	x
O=C(O)c1cccc(-c2noc(-c3ccc(C(F)(F)F)cc3)n2)c1	x	x	x	x	x	x	7µM	0.0062µM	0.0035µM
COc1cc(C(=O)NC2CCN(c3cc(-c4cccs4)[nH]n3)CC2)cc(OC)c1OC	n	u	u	n	n	u	x	x	x
CCN(CC)C(=O)N1CCOC(c2ccc3cc(OC)ccc3c2)C1 (centres undefined)	1.6µM	u	n	n	n	u	n	u	5.6µM
CCOC(=O)C(Cc1ccc(Cl)c(N2CCN(C(=O)OC(C)(C)C)CC2)c1)OC (centres undefined)	x	u	x	x	n	u	x	x	x
CCC1(O)CCC12CCN(C(=O)c1ccc(OC)c(F)c1)CC2 (centres undefined)	x	u	n	n	n	n	x	x	x
CCN(CC1CCOCC1)C(=O)c1cccnc1SC/C=C/c1ccccc1	11µM	n	n	n	n	u	n	n	u
COc1ccc(-c2cc(C(=O)N3CCOC(c4ccc(F)cc4)C3)[nH]n2)cc1 (centres undefined)	n	u	n	n	n	u	x	x	x
N#Cc1ccc(CN2CC(CNC(=O)Nc3ccccc3)C3(C2)CN(c2ccccc2)C3)cc1 (centres undefined)	n	u	u	n	n	u	x	x	x
